{"source": "PubChem BioAssay AID686970", "about": "(National Center for Advancing Translational Sciences (NCATS), 2013)", "note": "Among all 360,000 compounds or so, about 6,000 (1.7%) were called active. Where a call stands in place of a potency, no number is given. Roughly 8% stayed inconclusive and do not appear here. The sample holds actives, similar compounds and a random draw of the others, so the mix is not that of the screen. Calls come from the whole dose curve; as a rule, active = well fitted cell-killing curve with a large enough effect; inconclusive = small, poorly fitted or top-dose-only effect, or effect the other way; inactive = flat fitted curve, though single readings scatter. Potency is the fitted concentration of half-maximal effect.", "data": [{"test": "qHTS for induction of synthetic lethality in tumor cells producing 2HG: qHTS for the HT-1080-NT fibrosarcoma cell line;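 note: NT is the 2HG producing partner of a matched IDH1 knockdown line; nearly all actives have a fitted effect of over 55% in size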", "details": "HT-1080-NT fibrosarcoma viability, CellTiter-Glo ATP luminescence, 48 h; series mostly up to 46.1 µM", "procedure,_shortened": "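HT-1080-NT fibrosarcoma cells (2HG-overproducing), 750 cells/well in RPMI with 5% FBS, dosed after 2 h and incubated 48 h at 37C. CellTiter-Glo luminescence normalized to DMSO and no-cell wells; concentration-response curves fitted and classed.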", "values": [{"smiles": "O=C(C(=O)N1CCC(c2ccccc2)CC1)c1ccccc1", "Potency": "inactive"}, {"smiles": "CCCCn1nnnc1C1(C)CCC(=O)N1Cc1ccc(OC)c(OC)c1", "note": "(configuration not stated)", "Potency": "inactive"}, {"smiles": "CC(C)CNC(=O)C1(C)CCCN1C(=O)CSc1ccccc1", "note": "(configuration not stated)", "Potency": "inactive"}, {"smiles": "O=C(NCc1ccccc1)C1c2ccccc2OCC(=O)N1CCCN1CCOCC1", "note": "(configuration not stated)", "Potency": "inactive"}, {"smiles": "NC(CSC(c1ccccc1)(c1ccccc1)c1ccc(-c2ccccc2)cc1)C(=O)O", "note": "(configuration not stated)", "Potency": "inactive"}, {"smiles": "COC(=O)[C@H]1C[C@H](OC(=O)NCc2ccccc2)[C@@]2(O)CN(S(=O)(=O)c3ccc(C)cc3)CC2[C@H]1C(=O)OC", "note": "(some centres not stated)", "Potency": "inactive"}, {"smiles": "O=C(NC1C2CC3CC(C2)CC1C3)c1ccc(N2CCNCC2)c([N+](=O)[O-])c1", "note": "(configuration not stated)", "Potency": "inactive"}, {"smiles": "CCCNC(=O)C1(C)CCN(Cc2csc(-c3ccc(Cl)cc3)n2)C1", "note": "(configuration not stated)", "Potency": "inactive"}, {"smiles": "CCc1nc2ccc(C(=O)Nc3cc(-c4ccccc4)ccc3OC)cn2c1N(CC)CC(=O)N(C)C", "Potency": "inactive"}, {"smiles": "CCS(=O)(=O)Nc1ccc(C2=NN(C(C)=O)C(c3cccs3)C2)cc1", "note": "(configuration not stated)", "Potency": "23.1 µM (active)"}, {"smiles": "Cc1cccc(C)c1NC(=O)C(Cl)C(=O)c1ccccc1", "note": "(configuration not stated)", "Potency": "16.4 µM (active)"}, {"smiles": "Cc1cc(Nc2ccc(C)c(C)c2)n2ncnc2n1", "Potency": "inactive"}, {"smiles": "CC1CCCC(NC(=O)COC(=O)c2ccccc2C(=O)N(C)C2CCCCC2)C1C", "note": "(configuration not stated)", "Potency": "inactive"}, {"smiles": "Cc1cc([N+](=O)[O-])c(-c2ccc(/C=N/n3cnnc3)o2)cc1Cl", "Potency": "10 µM (active)"}, {"smiles": "COc1ccc(C2NC(=O)c3ccccc3N2)cc1", "note": "(configuration not stated)", "Potency": "inactive"}, {"smiles": "CC1(Oc2cccc(F)c2)CCN(Cc2ccccc2OC(F)F)C1", "note": "(configuration not stated)", "Potency": "inactive"}, {"smiles": "O=C(Nc1nnc([C@H]2C[C@H](O)[C@@H](CO)O2)s1)c1cccc(Cl)c1", "Potency": "inactive"}, {"smiles": "c1ccc(Cn2nnc3c(N4CCCCC4)ncnc32)cc1", "Potency": "inactive"}, {"smiles": "Cc1cc(C)nc(S/C=C/C(=O)c2ccccc2)n1", "Potency": "5.17 µM (active)"}, {"smiles": "CCCCCCCCCCOC(=O)Cn1c(COc2cccc(OC)c2)[n+](C)c2ccccc21", "Potency": "inactive"}, {"smiles": "O=C(OC1CC2CC1[C@H]1CCCCN1C2=O)N1CCOCC1", "note": "(some centres not stated)", "Potency": "inactive"}, {"smiles": "CC(C)C1CC2=C(C(=O)OC(C)(C)O2)C(c2ccc(F)cc2)O1", "note": "(configuration not stated)", "Potency": "inactive"}, {"smiles": "CCOC(=O)c1c(NC(=O)COC(=O)c2ccc(S(=O)(=O)C(F)F)cc2)sc(C(=O)N(C)C)c1C", "Potency": "inactive"}, {"smiles": "COc1ccc(C(=O)OCC(=O)NCCCc2ccccc2)cc1OC", "Potency": "inactive"}, {"smiles": "Cn1c(=O)c2cc(NC(=O)NCCc3cccs3)ccc2n1Cc1cccc(C(F)(F)F)c1", "Potency": "inactive"}, {"smiles": "CCCCCCCCn1c2c(c(=N)c3c1CCC3)CCCC2", "Potency": "16.4 µM (active)"}, {"smiles": "CCCCc1ccc(S(=O)(=O)NC(=O)C2(C)CCN2C(=O)c2ccccc2)cc1", "note": "(configuration not stated)", "Potency": "inactive"}]}]}
